Bioassay records (PubChem)
An excerpt weighted towards active compounds, which were near 1.2% of everything screened.
NSD2 inh: inhibitors of human histone methyltransferase NSD2; inhibition, % at 12.5 µM; NSD2 peptide methylation, AlphaScreen, 120 min; O96028; AID 743445; actives 0.54% (n = 310,000); in the data active = inhibition above about 50%
Target sequence (O96028 whole entry, looked up): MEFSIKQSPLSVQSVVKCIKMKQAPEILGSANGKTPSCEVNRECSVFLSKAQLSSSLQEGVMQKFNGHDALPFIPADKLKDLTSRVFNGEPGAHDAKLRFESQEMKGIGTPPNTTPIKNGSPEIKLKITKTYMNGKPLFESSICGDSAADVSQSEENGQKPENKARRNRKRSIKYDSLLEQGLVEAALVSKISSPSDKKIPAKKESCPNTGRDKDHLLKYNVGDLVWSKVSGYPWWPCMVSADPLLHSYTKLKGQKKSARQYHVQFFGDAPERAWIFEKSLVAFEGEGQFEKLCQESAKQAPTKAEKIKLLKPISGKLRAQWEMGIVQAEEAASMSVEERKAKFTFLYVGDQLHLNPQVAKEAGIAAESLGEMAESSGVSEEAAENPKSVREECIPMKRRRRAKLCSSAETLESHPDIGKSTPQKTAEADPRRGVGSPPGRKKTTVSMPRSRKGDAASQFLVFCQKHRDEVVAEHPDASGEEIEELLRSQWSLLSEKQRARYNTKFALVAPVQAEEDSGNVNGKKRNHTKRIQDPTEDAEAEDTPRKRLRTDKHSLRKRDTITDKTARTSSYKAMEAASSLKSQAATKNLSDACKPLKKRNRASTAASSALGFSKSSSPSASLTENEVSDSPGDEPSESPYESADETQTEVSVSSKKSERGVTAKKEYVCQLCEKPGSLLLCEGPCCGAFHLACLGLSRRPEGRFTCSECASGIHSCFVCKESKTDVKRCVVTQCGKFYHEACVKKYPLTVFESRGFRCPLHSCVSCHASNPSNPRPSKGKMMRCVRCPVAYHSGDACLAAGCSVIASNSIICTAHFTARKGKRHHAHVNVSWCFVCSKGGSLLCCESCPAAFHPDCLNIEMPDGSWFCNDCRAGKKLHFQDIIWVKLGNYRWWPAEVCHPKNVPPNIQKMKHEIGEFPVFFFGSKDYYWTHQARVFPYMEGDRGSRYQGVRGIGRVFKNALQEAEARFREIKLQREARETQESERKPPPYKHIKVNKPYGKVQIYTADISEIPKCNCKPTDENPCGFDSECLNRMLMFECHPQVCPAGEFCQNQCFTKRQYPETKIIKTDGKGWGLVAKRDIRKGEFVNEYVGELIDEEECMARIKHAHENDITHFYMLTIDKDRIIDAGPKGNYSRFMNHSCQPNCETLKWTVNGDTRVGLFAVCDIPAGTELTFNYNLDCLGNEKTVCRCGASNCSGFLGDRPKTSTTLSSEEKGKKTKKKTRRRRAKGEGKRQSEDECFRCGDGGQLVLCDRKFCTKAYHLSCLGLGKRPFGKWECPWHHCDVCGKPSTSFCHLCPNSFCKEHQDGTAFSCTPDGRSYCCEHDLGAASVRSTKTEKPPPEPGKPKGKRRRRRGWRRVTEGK
miR-122 sensor: blocks miR-122 activity in Huh7 sensor cells | Huh7 miR-122 Renilla luciferase sensor, 48 h; neutral wells = 0, positive control = 100 | activation (reporter increase), % at 12.5 µM | actives 0.3% (n = 340,000) | AID 602342;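 active = mean replicate activation score at least 90 and every replicate individually at or above 90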;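 note: higher luciferase means less miR-122 activity so hits act as miR-122 inhibitors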
PglD DTNB: PglD (C. jejuni) enzyme inhibition; inhibition, % at 12.5 µM; actives 0.098% (n = 360,000); purified PglD enzyme, DTNB colorimetric CoA detection; AID 602405; in the data active = inhibition above about 16%, passing the limit was not always enough
C2C12 statin: protects C2C12 myotubes from simvastatin toxicity; rescue of ATP level, % at 7.49 µM; AID 602340; actives 0.78% (n = 330,000); ATP luminescence, 48 h; scaled: DMSO 0, geranylgeraniol control 100;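 active = mean ATP rescue above about 67%, or every replicate alone reaching that limit, limit read from the data, passing the limit was not always enough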;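 note: myotubes were challenged with 10 µM simvastatin during compound exposure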
PglD confirm: PglD (C. jejuni) inhibition confirmation. inhibition, % at 20 µM. shares compounds with PglD DTNB. Purified C. jejuni PglD, DTNB absorbance 412 nm. 320 tested, under 10 active;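 active = mean inhibition across replicates of at least 20% with every single replicate also at 20% or more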;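 note: initial rate of CoA release by acetyl transfer from AcCoA to the UDP-4-amino sugar; 0% = median of neutral control wells and 100% = median of positive control wells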
AlphaScreen art: interferes with AlphaScreen signal, flagging NSD2 false positives. shares compounds with NSD2 inh. AlphaScreen artifact counterscreen, preloaded methylated H4 peptide. AC35, µM (series often up to 10 µM), for inactives: top-dose activity change, negative = signal loss. actives 9.4% (n = 1,500). AID 1053174; call rule not given here
* hit, by the source's call; . = not tested or not shown; [ ] = dose if it differs, or a comment.

SMILES	NSD2 inh	miR-122 sensor	PglD DTNB	C2C12 statin	AlphaScreen art	others
CC(=O)NC1CC2CCCC(C1)N2 (centres undefined)	-10	-2	27*	-4	.	PglD confirm=-4
CC=Cc1ccc2n(c1=O)C[C@@H]1[C@@H](CO)[C@H](C(=O)OC)[C@H]2N1CC1CC1 (mixture of isomers)	.	-1[16.7 µM]	1	4	.
CC(=O)Nc1ccc(N=Cc2c(O)n(Cc3ccco3)c(=O)[nH]c2=O)cc1	-2	-3	1	6	.
CCN1CCN(c2ccc(N)cc2)CC1	57*	0	.	.	-7%
C=CCOC(=O)C1=C(C)OC(N)=C(C(=O)OCC)C12C(=O)N(CC(N)=O)c1ccccc12 (centres undefined)	-3	-3	-1	3	.
O=C(Cc1ccccn1)N1CCCCN2[C@@H](CO)[C@@H](c3ccc(-c4ccccc4F)cc3)[C@@H]2C1	.	3[16.7 µM]	1	-13	.
Cc1cc(/C=C2\C(=O)NC(=O)N(c3ccccc3F)C2=O)c(C)n1-c1cc(C(=O)O)cc(C(=O)O)c1	62*	.	8	-2	-2%
CN1C(=O)/C(=C\c2ccc(Br)s2)C(=O)NC1=S	3	2	3	-3	.
O=C(Cc1ccccc1)N1CCCCN2[C@H](C1)[C@H](c1ccc(-c3ccccc3)cc1)[C@@H]2CO	.	-12[16.7 µM]	-2	.	.
COC(=O)[C@@H]1[C@@H](CO)[C@@H]2Cn3c(cccc3=O)[C@H]1N2C(=O)C1CCC1	.	1[16.7 µM]	-3	6	.
O=C1NC(=O)C(=Cc2ccc(SC3CCCCC3)o2)C(=O)N1	62*	.	.	.	1%
CCc1ccc(N2C(=O)NC(=O)/C(=C\C=C\c3ccco3)C2=O)cc1	54*	-1	-4	21	-7%
CCCC#Cc1ccc([C@@H]2[C@@H](CO)N3CCCCN(C(=O)Cc4ccccn4)C[C@@H]23)cc1	.	20[16.7 µM]	3	.	.
O=c1[nH]c(=S)[nH]c(O)c1N=Nc1cc(S(=O)(=O)Nc2ccc(Cl)cc2)ccc1Cl	66*	-5	4	9	-9%
CCOC(=O)C1=C(C)OC(N)=C(C(=O)OCC)[C@@]12C(=O)N(CC(N)=O)c1ccccc12	1	1	4	98*	.
COc1ccc(C[C@H]2NC[C@H](O)[C@H]2OC(C)=O)cc1	.	-13	0	79*	.
N#Cc1cccc(-c2ccc([C@@H]3[C@H]4CN(C(=O)Cc5ccncc5)CCCCN4[C@H]3CO)cc2)c1	.	18[16.7 µM]	3	.	.
CCCC(C)C1C(C#N)=C(N)Oc2c1c(=O)oc1ccccc21 (centres undefined)	.	1	24*	-10	.	PglD confirm=-4
C=CCn1c(O)c(C=NC2CCN(Cc3ccccc3)CC2)c(=O)[nH]c1=O	-1	-4	20*	-14	.	PglD confirm=-7
CCCC#Cc1ccc([C@H]2[C@@H](CO)N3CCCCN(C(=O)Cc4ccccn4)C[C@H]23)cc1	.	21[16.7 µM]	1	.	.
CCC(C)NC(=O)c1c(N)n(CCCOC)c2nc3ccccc3nc12 (centres undefined)	106*	-5	5	2	10%
Cc1cccc(S(=O)(=O)N2[C@@H]3c4ccc(-c5cccc(F)c5)c(=O)n4C[C@H]2[C@H](CO)[C@H]3C(=O)O)c1	.	-8[16.7 µM]	1	-19	.
O=C1Nc2ccccc2/C1=C/c1cnc[nH]1	3	8	.	199*	.
CC(=O)NC1CC2CCC(C1)N2 (centres undefined)	-1	4	5	4	.
CN1CCN(c2ncnc3c2cnn3C)CC1	76*	11	2	.	-4%
SMILES	NSD2 inh	miR-122 sensor	PglD DTNB	C2C12 statin	AlphaScreen art	others
CCCCn1c(NS(=O)(=O)c2ccccc2)c(C(=O)OCC)c2nc3ccccc3nc21	99*	.	.	.	-2%
OCC[n+]1c2ccccc2nc2ccc(N3CCOCC3)cc21	82*	-14	-3	.	.
COC(=O)[C@H]1[C@H](CO)[C@H]2Cn3c(ccc(C4=CCCCC4)c3=O)[C@@H]1N2C(=O)CC1CC1	.	4[16.7 µM]	-1	-5	.
O=C(Cc1ccccc1)N1CCCCN2[C@@H](CO)[C@@H](c3ccc(C#Cc4ccccc4)cc3)[C@@H]2C1	.	-7[16.7 µM]	-8	.	.
COc1ccc(CCNC2CCCCC2)cc1	16	.	.	.	.
CC1(C)CC(=O)C2=C(C1)NC(=O)C21C(C(=O)OC(C)(C)C)=C(N)Oc2ccc(Br)cc21 (centres undefined)	62*	3	2	35	-5%
COCCCNC(=O)c1c(NC(=O)c2ccccc2Cl)n(Cc2ccccc2)c2nc3ccccc3nc12	1	12	-6	-3	.
CCN1C[C@]2(CO)CC[C@H](OC)[C@@]34C2[C@H](OC)[C@@](O)(C13)[C@@]1(O)C[C@H](OC)[C@H]2C[C@@H]4[C@@H]1[C@H]2OC	57*	6	-1	-4	0%
O=C(O)[C@@H]1[C@@H](CO)[C@@H]2Cn3c(ccc(-c4ccc(F)cc4)c3=O)[C@H]1N2CC1CCCCC1	.	.	3	0	.
CN1C(=O)NC(=O)/C(=C/c2ccc([N+](=O)[O-])o2)C1=O	59*	.	.	.	-3%
Cn1c(O)c(/C=C/C=Nc2ccccc2)c(=O)n(C)c1=S	55*	.	.	.	-5%
Cc1ccc(/C=C2/C(=O)NC(=O)N(C)C2=O)cc1	3	.	-11	.	.
CSc1ncc(/C=C2/C(=O)NC(=O)N(c3ccc(C)cc3)C2=O)cn1	1	.	.	.	.
BrCCc1ccccc1	.	4	1	6	.
CCCN1[C@@H]2Cn3c(ccc(-c4ccc(F)cc4)c3=O)[C@H]1[C@@H](C(=O)OC)[C@@H]2CO	.	5[16.7 µM]	-1	5	.
Oc1ccc(/C=N/NP(=S)(c2ccccc2)c2ccccc2)cc1	1	96*	.	1	.
Cc1ccc(N2C(=O)NC(=O)/C(=C/c3cnn(-c4ccc(C)cc4)c3)C2=O)cc1	51*	.	2	.	-5%
Cn1c(O)c(/C=C2\C=Nc3ccc(Br)cc32)c(=O)n(C)c1=O	-2	5	1	9	.
COC(=O)[C@@H]1[C@@H](CO)[C@@H]2Cn3c(ccc(-c4cccnc4)c3=O)[C@H]1N2CCc1ccccc1	.	2[16.7 µM]	6	9	.
C=CCN1C(=O)C2(C(C(=O)OCC)=C(N)Oc3ccccc32)C2=C1CCCC2=O (centres undefined)	-2	-3	0	2	.
Cc1cc(C)cc(N2C(=O)NC(=O)/C(=C\C=C\c3ccco3)C2=O)c1	72*	-3	.	0	-1%
O=C(O)[C@@H]1[C@@H](CO)[C@@H]2Cn3c(ccc(-c4ccncc4)c3=O)[C@H]1N2C(=O)C1CCCCC1	.	-6[16.7 µM]	2	-8	.
O=C(CCc1ccccc1)N1Cc2cc(N3CCOCC3)ccc2-n2nncc2C1	.	18	5	-5	.
CCN1CCN(c2ccc(N)cc2C)CC1	60*	.	.	.	-5%
O=C1NC(=S)NC(=O)C1=Cc1ccc(Br)s1	52*	-1	11	-4	-5%
CNCCCc1ccccc1	103*	4	5	2	2%
